Vif-A3G inh = qHTS for Inhibitors of Vif-A3G Interactions: qHTS; DNA dC->dU-editing enzyme APOBEC-3G (Homo sapiens), Q9HC16; hit rate 0.076% among 410,000; Potency, µM (doses to about 46.1 µM), for the others: at the top dose activity, negative = active, actives largely listed as inhibitors; HeLa A3G-eYFP + Vif (tagged APOBEC3G with the HIV-1 protein that degrades it), YFP fluorescence, overnight; also: % is scaled to controls: 0 for no effect and ±100 for the full control effect; nearly all actives have a fitted effect of over 60% in size
Target sequence (Q9HC16 whole entry, looked up): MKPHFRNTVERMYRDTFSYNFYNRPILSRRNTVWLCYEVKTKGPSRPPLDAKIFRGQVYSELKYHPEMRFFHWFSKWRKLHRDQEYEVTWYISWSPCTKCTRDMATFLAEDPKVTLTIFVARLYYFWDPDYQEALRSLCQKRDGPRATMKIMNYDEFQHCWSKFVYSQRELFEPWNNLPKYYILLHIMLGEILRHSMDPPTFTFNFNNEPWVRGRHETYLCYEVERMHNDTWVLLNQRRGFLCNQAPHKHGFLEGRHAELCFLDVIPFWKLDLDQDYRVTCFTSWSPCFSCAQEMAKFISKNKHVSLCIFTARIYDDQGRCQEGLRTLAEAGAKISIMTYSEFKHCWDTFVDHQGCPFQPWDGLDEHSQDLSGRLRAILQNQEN
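Read-out is eYFP fluorescence (Ex 488/Em 500-530) from Vif-expressing HeLa A3G-eYFP cells; more signal means A3G escaped Vif-mediated degradation. Cells plated overnight, compound pinned in, incubated overnight at 37 deg C.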
PINK1 expr mod = A Quantitative High throughput Screen to Identify Chemical Modulators of PINK1 Expression | PINK1 immunofluorescence, high-content cytometry, 24 h | Potency, µM (titrated, usually from 76.6 µM), inactives show at the top dose activation (PINK1 increase), actives largely listed as activators | hit rate 0.2% among 410,000 | AID 624263, 2012; active = well fitted activation curve with a large enough effect; inconclusive = small, poorly fitted or top-dose-only effect; cell line not stated here; also: % of control where 0% means no effect; nearly all actives have a fitted effect of over 65% in size
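Fluorescence from anti-PINK1 antibody, together with nuclear and cell stains, was scanned on a laser-scanning cytometer. Before staining, stable-line cells were incubated 24 hours with compounds at 5 concentrations; primary antibody 12 h at 10 degrees C.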
Vif-A3F inh = qHTS for Inhibitors of Vif-A3F Interactions: qHTS | HeLa A3F-eYFP + Vif (tagged APOBEC3F with the HIV-1 protein that degrades it), YFP fluorescence increase | hit rate 0.2% among 390,000 | Potency, µM (titrated, usually from 46.1 µM), for the others: top-dose activity, negative = active; also: % of control where 0% means no effect; nearly all actives have a fitted effect of over 65% in size
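HeLa cells stably expressing A3F-eYFP plus Vif, plated and incubated overnight at 37 deg C, then exposed to compounds overnight at 37 deg C. Blocked degradation read as raised yellow fluorescence (Ex 488/Em 500-530).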
Epigenetic reg = Quantitative High-Throughput Screen for Regulators of Epigenetic Control; murine LDR cells, GFP reporter derepression, 30 h; Potency, µM (titrated, usually from 53.9 µM), without a hit: top-dose GFP activation, most hits filed as activators; hit rate 0.2% among 280,000; AID 1865, 2009; also: % of control where 0% means no effect; nearly all actives have a fitted effect of over 60% in size
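Readout is the number of GFP-expressing murine LDR cells, counted by cytometry following washing. Cells were treated with compound for 30 h at 37 C; the stably integrated CMV-GFP locus is normally silent.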
Starred values were filed as active, the others as inactive; u = inconclusive; x = no result given; [ ] = another dose, or the depositor's remark. The list is not random: actives were taken first. Their share in the collection is about 0.51%. Unless noted, calls follow the shape of the dose curve; as a rule, active = well fitted curve in the direction sought with a large enough effect; inconclusive = small, poorly fitted or top-dose-only effect, or another doubt; inactive = no such curve, though single readings can be large; an effect the other way counts as inactive or inconclusive. Potency is read from the fitted curve at half-maximal effect.

SMILES | Vif-A3G inh | PINK1 expr mod | Vif-A3F inh | Epigenetic reg
CSc1nc(/C=C2\C=Nc3ccccc32)c(O)n1C | -18% | 5% | -6% | 1%
O=C(CCCCn1cnc2c(=S)nc[nH]c21)Nc1ccc(C(=O)O)cc1 | 0% | 2% | -7% | x
CSc1nc(SCC(=O)NCc2ccco2)c2c3c(sc2n1)COC(C)(C)C3 | u | 13µM* | -7% | -5%
O=c1[nH]c2cc(Br)cnc2nc1/C=C(\O)c1ccc(F)cc1 | -9% | x | 10µM* | u
COc1ccc2c(C)cc(SCC(=O)N3CCOCC3)nc2c1 | u | -1% | 25µM* | 8%
O=C(Nc1ccc2c(c1)OCO2)C1Cc2c(-c3cccnc3)ccnc2O1 (stereo not drawn) | -2% | 2% | x | x
COc1ccc(-c2c(C#Cc3ccsc3)c3cc(Br)ccc3n2C)cc1 | 1% | 3% | 1% | x
COc1cc(/C=C/C(=O)/C=C(O)/C=C/c2ccc(O)c(OC)c2)ccc1O | u | u | -4% | 32µM*
Cc1cccc(C(=O)Nc2ccccc2SCC(=O)Nc2ccc(C)c(Cl)c2)c1 | 1% | 0% | -9% | 1%
CNC(=O)N(O)C1N(/N=C/c2ccc(N(C)C)cc2)C(=S)SC1(C)C (stereo not drawn) | -6% | 0% | 7% | x
N#Cc1sc2nc(-c3cccs3)cc(-c3ccc(Cl)cc3)c2c1N | u | 29%[38.3 µM] | u | 14µM*
CCOC(=O)C1C(=O)C=C(/C=C/c2ccc(N(C)C)cc2)CC1c1ccccc1 (stereo not drawn) | u | u | 2.8µM* | 22µM*
Cc1cccc(CNC(=O)c2ccc(Cn3c(=O)c4cccn4c4cccnc43)cc2)c1 | 0% | 0% | -27% | 18µM*
Cc1cccc(C=Nc2ccccc2C(N)=O)c1 | 10µM* | 12%[38.3 µM] | -15% | -1%
COc1cc(/C=C(\C#N)c2nc3ccc(C)cc3[nH]2)ccc1OCc1ccc(C)cc1 | -25% | 8% | u | 5.6µM*
Cc1coc(NC(=O)CSc2nc(-c3ccncc3)cc(C(F)(F)F)c2C#N)n1 | u | u | 11µM* | 13µM*
C/C(CCc1ccc2c(c1)OCO2)=N\NC(=S)NC(C)C | 1% | -1% | 13µM* | u
Cc1cc(C)n(CC(O)COc2cccc(OCC(O)Cn3nc(C)cc3C)c2)n1 (stereo not drawn) | -3% | -2% | 12% | 0%
N=C1/C(=C\c2ccc(OC(=O)c3ccco3)cc2)C(=O)N=C2SC=NN12 | -2% | 0% | -11% | 2%
COc1ccc(N2C(=O)[C@@H]3[C@H](C2=O)[C@H]2C=CC=NN2[C@@H]3C(=O)Nc2ccc(Cl)cc2)cc1 | 0% | -1% | 11% | u
CC(OC(=O)/C(C#N)=C/c1ccc(N(C)C)cc1)C(=O)N(C)Cc1ccccc1 (stereo not drawn) | u | 1% | 22µM* | x
CCN1CCN(Cc2c(O)ccc3c2O/C(=C\C=C\c2ccccc2OC)C3=O)CC1 | -12% | -1% | u | -1%
Cc1ccccc1OCc1nnc(SCC(=O)Nc2ccc3c(c2)oc2ccccc23)n1C | 4% | 13µM* | -1% | 1%
COc1cc(/C=C(/C(=O)c2cccs2)c2nc3ccccc3[nH]2)ccc1O | 10µM* | -46%[38.3 µM] | -15% | 6%
CCCN1C(=O)/C(=C\C=C2/C=CN(CC)c3ccccc32)SC1=S | 2% | 12% | 1% | 0%
SMILES | Vif-A3G inh | PINK1 expr mod | Vif-A3F inh | Epigenetic reg
CCOC(=O)/C(C#N)=C/c1ccc(-c2ccsc2C(=O)OC)o1 | 1% | 25µM* | u | 0%
CCn1nnnc1NC(=O)c1cc(OC)c(OC)c(OC)c1 | 3% | 3% | 2% | 2%
CCOc1ccc(-n2c(-c3ccc(OC)cc3)c[n+]3c2CCCCC3)cc1 | 8% | 16µM* | -16% | 0%
NC(=O)c1ccc(NC(=O)COC(=O)c2ccc(Cl)nc2)cc1 | 1% | 0% | 10% | x
COC(=O)c1ccc(OCC(O)CN2C(=O)NC(C)(C)C2=O)cc1 (stereo not drawn) | 0% | -2% | 5% | -1%
Cn1c(SCCCC(=O)c2ccccc2)nnc1-c1ccncc1 | -1% | 0% | 4% | -4%
COc1ccc(C(=O)c2sc(Nc3ccccc3)c(C(=O)Nc3ccc(OC)c(OC)c3)c2N)cc1 | -4% | u | -1% | 3%

Compound activity deposited in PubChem by National Center for Advancing Translational Sciences (NCATS).
